Reference: PubChem BioAssay (EPA / NIEHS)
Inconclusive results are not listed. Active and inactive are the calls of the source. How the source made its calls: active means hit-call score of the fitted dose curve at least 0.9, where 1 is the maximum; inconclusive means response in the unintended direction; inactive means score below 0.9.

These compounds were tested against human Thyroid Receptor alpha (THRa1), THRA (gene 7067) (UniProt P10827) (assay: ATG_THRa1_TRANS: Attagene TRANS-FACTORIAL HepG2 Assay for human Thyroid Receptor alpha (THRa1) (AID 2283014)).
Experimental: ATG_TRANS is a cell-based, multiplexed-readout assay that uses HepG2, a human liver cell line, with measurements taken at 24 hours after chemical dosing in a 24-well plate.ATG_THRa1_TRANS is one of 30 assay component(s) measured or calculated from the ATG_TRANS assay. It is designed to make measurements of mRNA induction, a form of inducible reporter, as detected with fluorescence intensity signals by Reverse transcription polymerase chain reaction (RT-PCR) and Capillary electrophoresis technology.Data from the assay component ATG_THRa1_TRANS was analyzed into 1 assay endpoint. This assay endpoint, ATG_THRa1_TRANS, was analyzed in the positive analysis fitting direction relative to DMSO as the negative control and baseline of activity. Using a type of inducible reporter, measures of mRNA for gain-of-signal activity can be used to understand the reporter gene at the transcription factor-level as they relate to the gene THRA. Furthermore, this assay endpoint can be referred to as a primary readout, because this assay has produced multiple assay endpoints where this one serves a reporter gene function. To generalize the intended target to other relatable targets, this assay endpoint is annotated to the nuclear receptor intended target family, where the subfamily is non-steroidal.
Human liver HepG2 cells are transiently transfected with multiple reporter transcription units (MRTUs) in 6-well plates using FuGene 6 reagent (Roche; 3 ml FuGene/1 mg DNA). The MRTU constructs are regulated by a cis-regulating element (promoter). […] A major difference between the CIS and TRANS system is that in CIS activities of endogenous TFs are measured, whereas the TRANS assay evaluates changes in activities of exogenous, chimeric NR-Gal4 proteins. […] At the end of 24 hour incubation, total RNA was isolated using TriZol reagent (Invitrogen). The isolated RNA is then reverse-transcribed using oligo(dT) primer and Mo-MLV reverse transcriptase (Invitrogen) with DNAse I (Ambion) treatment for 30 min. The one-tenth of the produced cDNA was amplified by PCR using Taq DNA polymerase (Invitrogen) and two reporter sequence-specific primers. The PCR products were fluorescently labeled by primer extension with 6-arboxyfluorescein (6-FAM) 5'-labeled reporter sequence-specific primer (2 min at 95 C, 20 s at 68 C and 10 min at 72 C) and these products were digested with 5U of HpaI (New England Biolabs) for 2h at 37 C. The fragments were purified using Qiaquick PCR columns (Qiagen), analyzed on an ABI 3130xL genetic analyzer (Applied Biosystems) with peak positions identified by using a set of X-rhodamine (ROX)-labeled MapMarker1000 molecular weight standards (BioVentures). The raw capillary electrophoresis data was processed using Attagraph software (Attagene).

human Thyroid Receptor alpha (THRa1), THRA (gene 7067), sequence (P10827 whole entry, looked up): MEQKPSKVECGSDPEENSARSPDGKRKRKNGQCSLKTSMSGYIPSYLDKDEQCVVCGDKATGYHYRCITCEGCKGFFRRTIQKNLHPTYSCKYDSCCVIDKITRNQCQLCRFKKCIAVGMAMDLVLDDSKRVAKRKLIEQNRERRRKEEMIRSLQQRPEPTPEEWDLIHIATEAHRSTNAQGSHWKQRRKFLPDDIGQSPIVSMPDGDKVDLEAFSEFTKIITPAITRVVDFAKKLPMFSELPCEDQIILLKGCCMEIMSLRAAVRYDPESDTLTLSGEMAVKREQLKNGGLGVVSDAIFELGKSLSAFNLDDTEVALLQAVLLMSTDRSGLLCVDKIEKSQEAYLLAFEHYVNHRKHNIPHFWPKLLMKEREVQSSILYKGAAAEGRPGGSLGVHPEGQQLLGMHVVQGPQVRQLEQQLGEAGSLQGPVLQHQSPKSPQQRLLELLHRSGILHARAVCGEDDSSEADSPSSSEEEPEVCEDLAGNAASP

| SMILES | outcome | AC50 |
| --- | --- | --- |
| CCCCOC(=O)[C@@H](C)Oc1ccc(Oc2ccc(C(F)(F)F)cn2)cc1 | inactive | – |
| COc1c(Cl)ccc(Cl)c1C(=O)O | inactive | – |
| Oc1ccc(C(c2ccc(O)cc2)C(Cl)(Cl)Cl)cc1 | inactive | – |
| C#C[C@]1(O)CC[C@H]2[C@@H]3CCC4=CC(=O)CC[C@@H]4[C@H]3CC[C@@]21CC | inactive | – |
| COC(=O)c1cccc(C)c1S(=O)(=O)NC(=O)Nc1nc(OCC(F)(F)F)nc(N(C)C)n1 | inactive | – |
| CCOC(=O)COc1cc(-n2ncc(C(F)(F)F)c(C)c2=O)c(F)cc1Cl | inactive | – |
| CCCCC(CC)COC(=O)c1ccccc1C(=O)O (stereo not drawn) | inactive | – |
| C[C@]12CC[C@@H]3c4ccc(O)cc4C[C@@H](CCCCCCCCCS(=O)CCCC(F)(F)C(F)(F)F)[C@H]3[C@@H]1CC[C@@H]2O (stereo partly drawn) | inactive | – |
| CCOC(=O)c1ccc(O)cc1 | inactive | – |
| CN(C)C(=O)Nc1ccc(Cl)c(Cl)c1 | inactive | – |
| N#CSCSc1nc2ccccc2s1 | inactive | – |
| COC(=O)c1ccccc1C(=O)O | inactive | – |
| CCN(CC)C(=O)c1cccc(C)c1 | inactive | – |
| CCCOC(=O)c1ccc(C(=O)OCCC)nc1 | inactive | – |
| CCC(O)=C1C(=O)CC(C(=O)O)CC1=O (stereo not drawn) | inactive | – |
| CCC(C)OC(=O)N1CCCCC1CCO (stereo not drawn) | inactive | – |
| COC(=O)CSc1cc(N=c2sc(=O)n3n2CCCC3)c(F)cc1Cl | inactive | – |
| CCOC(=O)C(C)Oc1ccc(Oc2nc3ccc(Cl)cc3o2)cc1 (stereo not drawn) | inactive | – |
| O=C(c1ccccc1)C1CCCCC1 | inactive | – |

| SMILES | outcome | AC50 |
| --- | --- | --- |
| S=C([S-])NCCNC(=S)[S-].[Mn+2] | inactive | – |
| C[C@]12C[C@H](O)[C@H]3[C@@H](CCC4=CC(=O)CC[C@@]43C)[C@@H]1CC[C@@H]2C(=O)CO | inactive | – |
| CC(C)CCCCCCc1ccc(O)cc1 | inactive | – |
| CCCN(CCC)C(=O)SCC | inactive | – |
| COC(=O)c1ccc(CNS(C)(=O)=O)cc1S(=O)(=O)NC(=O)Nc1nc(OC)cc(OC)n1 | inactive | – |
| CC(C)(C)[C@@H](O)[C@@H](Cc1ccc(Cl)cc1)n1cncn1 | inactive | – |
| CC(C)(c1ccc(O)cc1)c1ccc(O)cc1 | inactive | – |
| CCCCOC(=O)C(C)Oc1ccc(Oc2ccc(C(F)(F)F)cn2)cc1 (stereo not drawn) | inactive | – |
| COC(=O)c1c(Cl)nn(C)c1S(=O)(=O)NC(=O)Nc1nc(OC)cc(OC)n1 | inactive | – |
| S=C(S)NCCNC(=S)S.[Mn+2].[S-]C([S-])=NCCN=C([S-])[S-].[Zn+2] | inactive | – |
| CCNc1nc(N)nc(Cl)n1 | inactive | – |
| O=C(Nc1ccc([N+](=O)[O-])cc1Cl)c1cc(Cl)ccc1O | inactive | – |
| CSC(=O)c1cccc2nnsc12 | inactive | – |
| O=C(c1ccc(O)cc1O)c1ccc(O)cc1O | inactive | – |
| Cc1nn(C)c(Oc2ccccc2)c1C=NOCc1ccc(C(=O)OC(C)(C)C)cc1 | – | 109 nM (active) |
| CC1(C)C(C=C(Cl)Cl)C1C(=O)OCc1cccc(Oc2ccccc2)c1 (stereo not drawn) | inactive | – |
| CC(=O)S[C@@H]1CC2=CC(=O)CC[C@]2(C)[C@H]2CC[C@@]3(C)[C@@H](CC[C@@]34CCC(=O)O4)[C@H]12 | inactive | – |
| CCCN(CCC)c1c([N+](=O)[O-])cc(C(F)(F)F)c(N)c1[N+](=O)[O-] | inactive | – |
| CCOC(=O)NCCOc1ccc(Oc2ccccc2)cc1 | inactive | – |
